Source: PubChem BioAssay (NCATS)
Inconclusive results are not listed. Activity calls are given as the source filed them. Calls follow the shape of the dose curve; as a rule, active = well fitted curve in the direction sought with a large enough effect; inconclusive = small, poorly fitted or top-dose-only effect, or another doubt; inactive = no such curve, though single readings can be large; an effect the other way counts as inactive or inconclusive.

Experiments:
[1] = qHTS of pediatric cancer cell lines to identify multiple opportunities for drug repurposing: Primary screen for SK-N-MC cells (AID 1347093); also: potency is read from the fitted curve at half-maximal effect
In short: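 Metabolically active cells were quantified by ATP-dependent luminescence (CellTiter-Glo, 15 min at room temperature) following 48 h treatment. Cells had been plated at 500-1,000 per well and settled for 5 h beforehand.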

[2] = qHTS of pediatric cancer cell lines to identify multiple opportunities for drug repurposing: Primary screen for BT-37 cells (AID 1347094); also: potency is read from the fitted curve at half-maximal effect
In short: (§1)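 Quantitative HTS format: each compound titrated (MIPE 11 points from 0.78 nM, NPC 8 points from 0.59 nM) onto cells plated 5 hours earlier. After 48 h at 37 degrees C, CellTiter-Glo luminescence was recorded.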

[3] = qHTS of pediatric cancer cell lines to identify multiple opportunities for drug repurposing: Primary screen for U-2 OS cells (AID 1347096); also: nearly all actives have a fitted effect of over 50% in size
In short: (§2)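 Cells (500-1,000/well) in growth media were settled 5 h at 37 degrees C, then given compounds for 48 h. Viability was read as CellTiter-Glo luminescence. Primary runs used MIPE at 11 points (0.78 nM-46 µM) and NPC at 8 points (0.59 nM-46 µM); follow-ups used 11 points.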

[4] = qHTS of pediatric cancer cell lines to identify multiple opportunities for drug repurposing: Primary screen for Saos-2 cells (AID 1347097); also: nearly all actives have a fitted effect of over 40% in size; also: potency is read from the fitted curve at half-maximal effect
In short: as §1

[5] = qHTS of pediatric cancer cell lines to identify multiple opportunities for drug repurposing: Primary screen for SK-N-SH cells (AID 1347098); also: nearly all actives have a fitted effect of over 65% in size; also: potency is read from the fitted curve at half-maximal effect
In short: (§3)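 Cells (500-1,000/well) rested 5 h, then received compounds for 48 h; metabolically active cells were measured by CellTiter-Glo luminescence. Final concentrations spanned up to 46 µM (MIPE, 11-point) or 0.59 nM-46 µM (NPC, 8-point) in primary screens, 11-point in follow-ups.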

[6] = qHTS of pediatric cancer cell lines to identify multiple opportunities for drug repurposing: Primary screen for NB1643 cells (AID 1347099); also: nearly all actives have a fitted effect of over 50% in size; also: potency is read from the fitted curve at half-maximal effect
In short: as §1

[7] = qHTS of pediatric cancer cell lines to identify multiple opportunities for drug repurposing: Primary screen for LAN-5 cells (AID 1347100); also: potency is read from the fitted curve at half-maximal effect
In short: as §2

[8] = qHTS of pediatric cancer cell lines to identify multiple opportunities for drug repurposing: Primary screen for BT-12 cells (AID 1347101); also: nearly all actives have a fitted effect of over 25% in size; also: potency is read from the fitted curve at half-maximal effect
In short: as §3

[9] = qHTS of pediatric cancer cell lines to identify multiple opportunities for drug repurposing: Primary screen for Rh18 cells (AID 1347102); also: nearly all actives have a fitted effect of over 65% in size; also: potency is read from the fitted curve at half-maximal effect
In short: as §2

[10] = qHTS of pediatric cancer cell lines to identify multiple opportunities for drug repurposing: Primary screen for NB-EBc1 cells (AID 1347095); also: potency is read from the fitted curve at half-maximal effect
In short: as §1

Measured: Potency

CCOP(=O)(OCC)C(C)NC(=O)N(CCCl)N=O (stereo not drawn)
not listed: [10]
inactive: all other assays above

N=c1c2c(-c3ccccc3)c(-c3ccccc3)n(Cc3ccccc3)c2ncn1C1CCC(O)CC1 (stereo not drawn)
active: [1] 16600 nM | [2] 968 nM | [10] 590 nM | [4] 23500 nM | [6] 4690 nM | [7] 1050 nM

CN(C)NC(=O)CCC(=O)O
not listed: [4] | [6] | [9]
inactive: all other assays above

COc1cc2cc(c1Cl)N(C)C(=O)C[C@H](OC(=O)C(C)C)[C@]1(C)O[C@H]1[C@H](C)[C@@H]1C[C@@](O)(NC(=O)O1)[C@H](OC)C=CC=C(C)C2
inactive: [3]
active: [1] 1 nM | [2] 3850 nM | [10] 1 nM | [4] 662 nM | [7] 1 nM

Nc1ccc(Sc2ccc(N)cc2)cc1
not listed: [4]
inactive: all other assays above

Cc1[nH]nc2ccc(-c3cncc(OC[C@@H](N)Cc4c[nH]c5ccccc45)c3)cc12
inactive: [3]
active: [1] 264 nM | [2] 1530 nM | [10] 1660 nM | [5] 304 nM | [7] 166 nM | [9] 2960 nM

CC1=C(O)C(=O)C=C2C1=CC=C1[C@@]2(C)CC[C@@]2(C)[C@@H]3C[C@](C)(C(=O)O)CC[C@]3(C)CC[C@]12C
active: [1] 833 nM | [2] 4850 nM | [10] 743 nM | [4] 2350 nM | [5] 3040 nM | [6] 1660 nM | [7] 1870 nM | [8] 2730 nM | [9] 1870 nM

O=[N+]([O-])c1cc([N+](=O)[O-])c2ccccc2c1
active: [1] 10900 nM
not listed: [10]
inactive: all other assays above

CC[C@H]1C=CC=CC[C@@H](C)[C@H](O)[C@@](C)(O)C(=O)[C@@H](C)[C@H](O)[C@@H](C)C(=O)[C@@H](C)[C@H](O)[C@@H](C)C=CC(=O)O[C@@H]2[C@@H](C)[C@H](CC1)O[C@]1(CC[C@H](C)[C@H](C[C@@H](C)O)O1)[C@H]2C
active: [1] 3.3 nM | [2] 2.2 nM | [10] 13.2 nM | [7] 18700 nM | [8] 6.1 nM | [9] 26400 nM
inactive: [5]

Cc1c(C(=O)c2cccc3ccccc23)c2cccc3c2n1[C@H](CN1CCOCC1)CO3
active: [1] 10500 nM | [10] 20900 nM | [6] 11800 nM
inactive: [3]
